High-throughput results: PubChem, National Center for Advancing Translational Sciences (NCATS)
In the library only some 10% were active in any assay of this set; here they are far more common.
JMJD2A Tudor = qHTS Assay for Inhibitors of JMJD2A-Tudor Domain. Potency, µM (titrated, usually from 114 µM), usual class: inhibitors. AlphaScreen JMJD2A-Tudor / H3K4me3 peptide binding. Lysine-specific demethylase 4A (Homo sapiens), O75164. 390,000 compounds, 4.4% hits; note: nearly all actives have a fitted effect of over 50% in size
CtBP-E1A blk = qHTS Assay for Inhibitors of the CtBP/E1A Interaction. CtBP / adenovirus E1A interaction (AlphaScreen). AlphaScreen GST-E1A/His-CtBP binding, 1536-well; active compounds read low. activity change, % (test concentration not listed). 340,000 compounds, 0.49% hits; in the data active = activity change below about -65%; inconclusive = mostly about -30% to -63%
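Steps: dispense buffer (Tris pH 8.0, NaCl 300 mM, TCEP 1 mM, BSA, Tween 20); add 5X protein mix (GST-E1A, His-CtBP, 125 nM each); pin 23 nL compound; 2 h at 37 °C, dark; add 5X beads (50 ug/mL); 1 h; read.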
BAZ2B block = qHTS Assay for Inhibitors of BAZ2B; Bromodomain adjacent to zinc finger domain protein 2B (Homo sapiens), Q9UIF8; AlphaScreen BAZ2B-H3K14Ac peptide displacement; Potency, µM (titrated, usually from 114 µM), usual class: inhibitors; 360,000 compounds, 4.4% hits; AID 504333, 2011; note: nearly all actives have a fitted effect of over 60% in size
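In this displacement format the biotinylated H3(5-23) peptide acetylated at Lys14 serves as ligand at 50 nM, with BAZ2B at 50 nM in PBS pH 7.4 containing 0.01% Tween-20. Donor and acceptor beads are 10 ug/mL final.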
HP1b binding inh = HTS for Inhibitors of HP1-beta Chromodomain Interactions with Methylated Histone Tails | AlphaScreen HP1-beta / biotin-H3K9me3 peptide binding | AID 540317, 2011 | Chromobox protein homolog 1 (Homo sapiens), P83916 | Potency, µM (highest dose often 114 µM), hits mostly inhibitors | 390,000 compounds, 0.56% hits; note: nearly all actives have a fitted effect of over 70% in size
Target sequence (P83916 whole entry, looked up): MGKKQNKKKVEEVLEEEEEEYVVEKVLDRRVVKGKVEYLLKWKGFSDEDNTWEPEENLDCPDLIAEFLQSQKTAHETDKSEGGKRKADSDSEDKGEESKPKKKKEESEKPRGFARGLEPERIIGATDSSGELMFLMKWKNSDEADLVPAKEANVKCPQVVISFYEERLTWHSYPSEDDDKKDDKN
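AlphaScreen: HP1-beta (50 nM) preformed 30 min with biotin-H3(1-18)K9me3 peptide (50 nM) in PBS pH 7.4, 0.01% Tween-20. Compound added for 30 min at RT, then streptavidin donor/nickel chelate acceptor beads (10 ug/mL) for 30 min.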
G9a block = qHTS Assay for Inhibitors of Histone Lysine Methyltransferase G9a; Histone-lysine N-methyltransferase EHMT2 (Homo sapiens), Q96KQ7; G9a H3K9 monomethylation, AlphaScreen, 2 h; Potency, µM (doses to about 102 µM), most hits filed as inhibitors; 350,000 compounds, 8.8% hits; AID 504332, 2011; note: nearly all actives have a fitted effect of over 75% in size
Target sequence (Q96KQ7 913-1193 limits assumed): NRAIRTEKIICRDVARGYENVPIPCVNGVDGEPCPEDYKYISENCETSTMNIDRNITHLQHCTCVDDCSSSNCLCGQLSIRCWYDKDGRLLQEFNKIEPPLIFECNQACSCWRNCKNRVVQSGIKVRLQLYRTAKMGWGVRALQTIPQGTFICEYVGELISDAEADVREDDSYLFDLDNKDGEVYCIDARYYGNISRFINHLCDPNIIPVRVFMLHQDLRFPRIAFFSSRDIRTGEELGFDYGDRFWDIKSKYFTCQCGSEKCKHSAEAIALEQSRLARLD
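Enzyme 20 nM + cpd, 15 min RT; add b-H3K9 pep 500 nM / SAM 20 uM; 2 h RT; anti-H3K9me1 Ab 0.5 ug/mL + SA donor / anti-rabbit acceptor beads 20 ug/mL each, 10 min; AlphaScreen read.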
Six1-Eya2 blk = qHTS Assay for Inhibitors of the Six1/Eya2 Interaction; AlphaScreen GST-Six1/His-Eya2 binding, biochemical; active compounds read low; AID 651725, 2012; activity change, % (no concentration beside the values); 360,000 compounds, 0.56% hits; Homeobox protein SIX1 (Homo sapiens) + Protein phosphatase EYA2 (Homo sapiens), …; in the data active = activity change below about -65%; inconclusive = mostly about -30% to -63%
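Homogeneous AlphaScreen proximity assay pairing GST-Six1 with His-tagged Eya2 (added as 5X mix: 250 nM and 500 nM) in 50 mM Tris pH 8.0, 300 mM NaCl, 1 mM TCEP. Glutathione donor and nickel acceptor beads; 1 h, 37 °C, dark.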
Each line names hits and unclear results; the compound was inactive in the other large screens. Unless noted, calls come from the whole dose curve; as a rule, active = well fitted inhibition curve with a large enough effect; inconclusive = small, poorly fitted or top-dose-only effect; inactive = no such curve, though single readings can be large or run the other way.

COc1ccc(Nc2nc(-c3sc(N)nc3C)cs2)cc1	JMJD2A Tudor 50µM, BAZ2B block 14µM, HP1b binding inh inconclusive, G9a block inconclusive
COc1ccc(OC)c(NC(=O)c2cn(C)c(=O)c3cc(OC)c(OC)cc23)c1	G9a block 40µM
O=C(O)CS(=O)(=O)CC(=O)NCc1cccc(C(F)(F)F)c1	BAZ2B block inconclusive
COC(=O)c1ccc(C)cc1	none (no result: BAZ2B block, G9a block)
O=C1NCCCC1C(=O)N/N=C/c1cc([N+](=O)[O-])ccc1O (configuration not stated)	JMJD2A Tudor 40µM, CtBP-E1A blk -96, BAZ2B block 50µM, Six1-Eya2 blk -69
CSc1nc2c(c(=O)[nH]c(=O)n2C)n1Cc1ccc(Cl)cc1	HP1b binding inh inconclusive
CCN(CC)c1ccc(N2C(=O)/C(=C/c3cccs3)SC2=S)cc1	G9a block inconclusive
CCOC(=O)Cn1c(=O)n(CC2CCCO2)c2nc(-c3ccccc3OC)nc(C(N)=O)c21 (configuration not stated)	none (no result: CtBP-E1A blk, Six1-Eya2 blk)
CCOc1cc(C2C3=C(CC(C)(C)CC3=O)N(CCOC)C3=C2C(=O)CC(C)(C)C3)ccc1OC	G9a block inconclusive
C#CCCCCCCCCCCCC(O)CC(O)COC(C)=O (configuration not stated)	none (no result: JMJD2A Tudor, CtBP-E1A blk, BAZ2B block, HP1b binding inh, Six1-Eya2 blk)
O=C(O)Cn1c(-c2cscn2)nc2ccccc21	JMJD2A Tudor 15.8µM, BAZ2B block inconclusive, G9a block 44.7µM
COc1ccc(/C=C2/SC(=S)N(NS(=O)(=O)c3ccc(C)cc3)C2=O)cc1	JMJD2A Tudor inconclusive, BAZ2B block 39.8µM, HP1b binding inh inconclusive, G9a block inconclusive
CCOC(=O)c1csc(N/N=C2\CCc3ccccc32)n1	JMJD2A Tudor inconclusive, BAZ2B block 45µM, G9a block 28µM
COc1ccc(CNC(=O)COC(=O)/C=C/c2ccco2)cc1	BAZ2B block inconclusive, G9a block 56.2µM
O=C(CSc1ccccc1)NCc1ccc2c(c1)CCN2C(=O)c1ccc(Cl)cc1	none (no result: CtBP-E1A blk, Six1-Eya2 blk)
O=C(O)c1ccc(/C=N/NC(=O)C(O)(c2ccccc2)c2ccccc2)cc1	G9a block inconclusive
CCN1C(=O)CC(c2ccco2)Sc2ccccc21 (configuration not stated)	BAZ2B block inconclusive, G9a block 50µM
CCN1CCN(C(c2ccc(F)cc2)c2nnnn2Cc2ccc3c(c2)OCO3)CC1 (configuration not stated)	none (no result: G9a block)
COc1cccc(NC(=O)Cn2c(=O)n(CCCC(=O)NCc3ccc4c(c3)OCO4)c(=O)c3ccccc32)c1	none (no result: CtBP-E1A blk, Six1-Eya2 blk)
O=C(O)Cc1ccc(C(=O)CSc2ccccc2)s1	JMJD2A Tudor 56µM, BAZ2B block 50µM, G9a block 56µM (no result: CtBP-E1A blk)
OCc1ccnc2c(O)cccc12	JMJD2A Tudor 12.6µM, CtBP-E1A blk -92.2, BAZ2B block 1.41µM, Six1-Eya2 blk -89.2
CCOc1ccccc1NC(=O)c1cc(S(=O)(=O)N2CCOCC2)cn1C	none (no result: CtBP-E1A blk, Six1-Eya2 blk)
CCOC(=O)c1c(NC(=O)CSc2nc3ccc(C)cc3[nH]2)sc2c1CC(C)(C)NC2(C)C	JMJD2A Tudor inconclusive, G9a block 45µM
O=C(O)CCCNC(=O)CC1S/C(=N/N=C/c2ccccc2O)NC1=O (configuration not stated)	BAZ2B block 50µM
CCOc1ccc(CCNC(=O)Cn2nc(CC)n3c(cc4ccccc43)c2=O)cc1	none (no result: CtBP-E1A blk, Six1-Eya2 blk)
CCc1c(C)sc2c1CCN(C(=O)Nc1cc(C)ccc1C)C2c1ccc(OC)cc1 (configuration not stated)	none (no result: CtBP-E1A blk, Six1-Eya2 blk)
O=C(O)c1ccccc1NC(=S)NC(=O)c1sc2ccccc2c1Cl	JMJD2A Tudor inconclusive, G9a block 10µM (no result: CtBP-E1A blk)
Cc1cc(N2C(=O)C(O)=C(C(=O)c3ccco3)C2c2ccc(Cl)cc2)no1 (configuration not stated)	G9a block inconclusive (no result: CtBP-E1A blk)
O=C(CSc1ccc2nnc(-c3ccncc3)n2n1)Nc1nccs1	G9a block 50.1µM (no result: BAZ2B block)
COc1ccccc1N1CCN(C(=O)CCn2cnc3onc(-c4ccc(F)cc4)c3c2=O)CC1	none (no result: CtBP-E1A blk, Six1-Eya2 blk)
O=C1/C(=C\c2cccnc2)Sc2ccccc21	JMJD2A Tudor 79µM
CC(=O)Nc1sc2c(c1C(c1ccc(F)cc1)N1CCOCC1)CCCC2 (configuration not stated)	JMJD2A Tudor inconclusive, BAZ2B block 50µM, G9a block inconclusive
COCCOC(=O)c1[nH]c2c(c1C)C(=O)CC(c1ccc(F)cc1)C2 (configuration not stated)	none
COc1ccccc1OCc1ccc(C(=O)N/N=C/c2ccco2)cc1	none
C=CCn1c(SCC(=O)NC2CCS(=O)(=O)C2)nnc1-c1cc2c(s1)CCC(CC)C2 (configuration not stated)	none
COCCNC(=S)N(C)C1(c2ccccc2Cl)CCCCC1=O (configuration not stated)	G9a block 45µM
CN(C)c1cccc(C(=O)Nc2ccc3nc4n(c(=O)c3c2)CCCCC4)c1	JMJD2A Tudor inconclusive, BAZ2B block inconclusive, G9a block 45µM
O=C(COc1ccc(Br)cc1)N1CCc2ccccc21	G9a block 71µM
CCC1(c2ccccc2)NC(=O)N(CC(=O)Nc2ccccc2C(=O)NC2CC2)C1=O (configuration not stated)	G9a block 50µM
Cc1ccc(CNC(=O)/C=C/c2ccc(Br)o2)cc1	BAZ2B block inconclusive, G9a block 1.4µM
Cc1ccc(-n2c(-c3cccnc3)n[nH]c2=S)c(C)c1	JMJD2A Tudor 5µM, G9a block 1.6µM
Cc1ccc(NNC2CC(=O)N(c3cccc(Cl)c3)C2=O)cc1 (configuration not stated)	BAZ2B block inconclusive, G9a block 10µM
CCc1ccc(NC(=O)Cn2nnc(C(=O)Nc3cc(C)ccc3OC)c2N)cc1	none (no result: CtBP-E1A blk, Six1-Eya2 blk)
